Measured values: the supplement of paper PMC3334620
The full ranking holds about 33,000 sequences; the median of “E-score (-0.5 to 0.5)” is about -0.041, and the highest 2% start at about 0.37. This excerpt belongs to a sample that is enriched for the highest values.

target: T1, Ecm22 (UniProt Q05958); experiment: PBM E-score (8-mer binding enrichment) (E-score (-0.5 to 0.5)); higher = stronger / more preferred TF binding; details: protein concentration: 200 nM; construct: GST-full length
T1 sequence: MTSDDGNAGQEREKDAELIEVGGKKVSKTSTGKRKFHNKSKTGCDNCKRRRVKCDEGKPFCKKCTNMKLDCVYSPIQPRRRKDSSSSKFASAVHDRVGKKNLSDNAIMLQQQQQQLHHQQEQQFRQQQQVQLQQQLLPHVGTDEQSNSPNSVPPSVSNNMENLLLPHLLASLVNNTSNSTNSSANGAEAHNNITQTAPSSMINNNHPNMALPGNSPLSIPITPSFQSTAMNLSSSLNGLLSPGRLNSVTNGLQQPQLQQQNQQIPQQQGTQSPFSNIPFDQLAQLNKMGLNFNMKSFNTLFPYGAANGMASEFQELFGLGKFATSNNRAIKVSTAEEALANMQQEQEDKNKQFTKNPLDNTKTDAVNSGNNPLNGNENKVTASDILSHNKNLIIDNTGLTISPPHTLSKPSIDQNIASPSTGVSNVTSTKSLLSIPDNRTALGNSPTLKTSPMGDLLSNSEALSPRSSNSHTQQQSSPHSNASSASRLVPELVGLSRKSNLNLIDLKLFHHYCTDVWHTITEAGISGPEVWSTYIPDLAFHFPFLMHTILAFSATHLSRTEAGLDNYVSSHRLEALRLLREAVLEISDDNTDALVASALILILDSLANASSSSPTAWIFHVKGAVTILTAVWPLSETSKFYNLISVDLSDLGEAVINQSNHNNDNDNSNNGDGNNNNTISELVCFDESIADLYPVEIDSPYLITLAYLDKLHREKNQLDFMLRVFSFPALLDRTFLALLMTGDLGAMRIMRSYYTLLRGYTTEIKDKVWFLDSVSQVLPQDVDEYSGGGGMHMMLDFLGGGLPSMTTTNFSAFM
In short: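 PURExpress in vitro transcription/translation supplied GST-tagged yeast transcription factors, either full-length or DNA-binding domain. Applied at about 100-200 nM to universal all-10-mer Agilent arrays double-stranded by primer extension, the bound protein was detected with fluorescent anti-GST. E-scores, modified Wilcoxon-Mann-Whitney statistics, were given by the Universal PBM Analysis Suite to ungapped eight-base words pooled with their reverse complements after masliner normalisation.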

Compared with CGATCTAG, ATCGTGGG is lower in “PBM E-score” value: 0.00932 for the first, -0.0631 for the second.

First: CGATCTAA
Second: GTTAGACA
The “PBM E-score” value of the first is higher: 0.0461 for the first, -0.137 for the second.

Going from GGCGTTCA to GACGTTCA, the “PBM E-score” value rises from 0.00425 to 0.0272.

Compared with GTCGTTCA, AAGCCCAG is lower in “PBM E-score” value: 0.448 for the first, -0.109 for the second.

First: TGTACACA
Second: GGTACACC
The “PBM E-score” value of the first is lower: 0.0209 for the first, 0.0576 for the second.

Compared with CGTACACG, GGTACACA is lower in “PBM E-score” value: 0.382 for the first, -0.126 for the second.

Compared with CGTACACC, AGTACACC is lower in “PBM E-score” value: 0.37 for the first, 0.0652 for the second.

First: AGTACACG
Second: CGTACACA
The “PBM E-score” value of the first is lower: 0.238 for the first, 0.402 for the second.

First: AGTACACA
Second: GTAGCAAA
The “PBM E-score” value of the first is higher: 0.18 for the first, 0.0111 for the second.

Compared with GACCAGGC, CCCCAGCA is lower in “PBM E-score” value: -0.228 for the first, -0.237 for the second.

Going from ACGGAACT to ACGGAACG, the “PBM E-score” value rises from 0.157 to 0.442.

Going from CCGGAACC to CCGGAACG, the “PBM E-score” value rises from -0.0325 to 0.445.

Going from CCGGAACA to ACGGAACC, the “PBM E-score” value rises from -0.0629 to 0.218.

Going from CCCCGCCA to TAGGACCA, the “PBM E-score” value falls from 0.0635 to -0.185.

Compared with GTATGAAC, ATGTTACA is lower in “PBM E-score” value: 0.234 for the first, -0.0708 for the second.

First: GAGAGACC
Second: ACGGGGAC
The “PBM E-score” value of the first is lower: -0.21 for the first, 0.0581 for the second.

Compared with GAGAACAA, AGATCGTC is lower in “PBM E-score” value: 0.124 for the first, -0.0821 for the second.

First: CGATCGTC
Second: AGATCGTG
The “PBM E-score” value of the first is higher: 0.104 for the first, -0.0112 for the second.

Compared with AGATCGTA, CGATCGAA is lower in “PBM E-score” value: 0.389 for the first, 0.164 for the second.

Compared with GGATCGTA, GGATCGGA is lower in “PBM E-score” value: 0.434 for the first, 0.159 for the second.

First: GGATCGAA
Second: CGATCGTA
The “PBM E-score” value of the first is lower: 0.251 for the first, 0.437 for the second.

Compared with AGTCCCAA, GGCTAGTA is higher in “PBM E-score” value: -0.193 for the first, -0.00889 for the second.

First: CTGACGCA
Second: GAGCTTAA
The “PBM E-score” value of the first is lower: -0.319 for the first, 0.0486 for the second.

First: AAAGAGGT
Second: AACGAGGT
The “PBM E-score” value of the first is lower: -0.244 for the first, 0.447 for the second.

Compared with CACGAGGC, GACGAGGC is lower in “PBM E-score” value: 0.171 for the first, 0.163 for the second.

Going from ACCGAGGT to AGCGAGGA, the “PBM E-score” value rises from 0.225 to 0.265.

Going from CACGAGGA to AACGAGGC, the “PBM E-score” value rises from 0.196 to 0.434.

Compared with AACGAGGA, TACGAGGA is higher in “PBM E-score” value: 0.449 for the first, 0.466 for the second.

First: ATCGAGGA
Second: GACGAGGA
The “PBM E-score” value of the first is lower: 0.115 for the first, 0.175 for the second.

Compared with CATGAAAA, ATTGCTTC is higher in “PBM E-score” value: 0.00915 for the first, 0.0317 for the second.

First: AAGCTTCA
Second: ACAAATTC
The “PBM E-score” value of the first is lower: -0.0703 for the first, 0.0192 for the second.

Compared with AACGGGCT, ACGCTCAA is lower in “PBM E-score” value: 0.16 for the first, 0.0449 for the second.

First: GGTCTAAC
Second: CGGGACGC
The “PBM E-score” value of the first is lower: -0.0964 for the first, -0.0663 for the second.

Compared with ACTCGGCT, CTGCACTC is lower in “PBM E-score” value: 0.112 for the first, -0.104 for the second.

Compared with AACGAGGG, CACGAGGG is lower in “PBM E-score” value: 0.439 for the first, 0.189 for the second.

First: AGCGAGGG
Second: ACGCAAGG
The “PBM E-score” value of the first is higher: 0.249 for the first, -0.01 for the second.

Going from AGCCGGAT to TACGAGTA, the “PBM E-score” value rises from -0.0402 to 0.467.

First: CACGAGTA
Second: AACGCGTT
The “PBM E-score” value of the first is lower: 0.157 for the first, 0.212 for the second.

Going from GACGAGTA to AGCGAGTG, the “PBM E-score” value rises from 0.117 to 0.324.

Compared with AGCGAGTA, CACGAGTG is lower in “PBM E-score” value: 0.363 for the first, 0.106 for the second.

Going from ACCGAGTA to AACGAGTA, the “PBM E-score” value rises from 0.286 to 0.433.

Compared with AACGAGTG, AAAGAGTT is lower in “PBM E-score” value: 0.421 for the first, -0.264 for the second.

First: AACGAGTT
Second: CTGCGTTC
The “PBM E-score” value of the first is higher: 0.41 for the first, 0.213 for the second.

Compared with GCGTTGAA, CCATATCC is lower in “PBM E-score” value: 0.218 for the first, -0.0494 for the second.

Going from CACGTACG to CTAGTTAA, the “PBM E-score” value falls from 0.338 to -0.153.

First: GCCTCTAC
Second: GACGAGTC
The “PBM E-score” value of the first is lower: -0.123 for the first, 0.115 for the second.

Going from CACGAGTC to AACGAGTC, the “PBM E-score” value rises from -0.0272 to 0.419.

Compared with AGAGGGAT, ACAGTTCC is higher in “PBM E-score” value: -0.0615 for the first, -0.0566 for the second.

Compared with CCTTCGTC, ACTTCGTA is higher in “PBM E-score” value: 0.0674 for the first, 0.434 for the second.

Going from GCTTCGCA to ACTTCGTC, the “PBM E-score” value falls from 0.193 to 0.00917.

Compared with CCTTCGCA, GCTTCGGA is lower in “PBM E-score” value: 0.183 for the first, 0.121 for the second.

Compared with ACTTCGTG, CCTTCGTA is higher in “PBM E-score” value: 0.116 for the first, 0.453 for the second.

First: GCTTCGTA
Second: TCGGGTCA
The “PBM E-score” value of the first is higher: 0.441 for the first, 0.241 for the second.

Compared with CATCGTTA, CATCGTGC is lower in “PBM E-score” value: 0.259 for the first, 0.164 for the second.

First: CATCGTTC
Second: AATCGTTC
The “PBM E-score” value of the first is higher: 0.428 for the first, 0.426 for the second.

First: AATCGTTA
Second: AATCGTTG
The “PBM E-score” value of the first is higher: 0.269 for the first, 0.165 for the second.

Compared with CCATTGGA, AGGTATTA is higher in “PBM E-score” value: -0.162 for the first, -0.0627 for the second.

Going from AGGTCGTG to GGGTCGGA, the “PBM E-score” value rises from -0.13 to 0.135.

Compared with GGGTCGTA, AGGTCGTC is lower in “PBM E-score” value: 0.439 for the first, 0.106 for the second.

Compared with AGGTCGTA, CGGTCGTC is lower in “PBM E-score” value: 0.458 for the first, -0.0294 for the second.

First: GGGTCGAA
Second: CGGTCGTA
The “PBM E-score” value of the first is lower: -0.0301 for the first, 0.464 for the second.

Compared with CGGTCGGA, ACAGACCA is lower in “PBM E-score” value: 0.0409 for the first, -0.0504 for the second.

First: AGCTGAAA
Second: AACTGCAG
The “PBM E-score” value of the first is lower: -0.106 for the first, -0.0539 for the second.

Going from CTTTTTCC to CGTTGGAG, the “PBM E-score” value falls from -0.068 to -0.14.

Compared with ACTTACGG, GCTTACAA is lower in “PBM E-score” value: 0.207 for the first, -0.144 for the second.

Going from CCTTACGA to GCTTACGA, the “PBM E-score” value rises from 0.383 to 0.386.

Compared with CCTTACTA, ACTTACGA is higher in “PBM E-score” value: 0.0754 for the first, 0.393 for the second.

Compared with CCTTACGC, GCTTACTA is lower in “PBM E-score” value: 0.205 for the first, -0.087 for the second.

Going from ACTTACGC to AGAATTGC, the “PBM E-score” value rises from -0.137 to -0.0838.

Compared with CGACAAAG, CTGCGAGC is lower in “PBM E-score” value: 0.192 for the first, 0.0428 for the second.

Going from TAGTCCGA to ACATCGTG, the “PBM E-score” value falls from 0.123 to 0.0443.

Going from ACATCGTC to CCATCGAA, the “PBM E-score” value falls from 0.0184 to -0.136.

First: GCATCGAA
Second: ACATCGTA
The “PBM E-score” value of the first is lower: 0.0551 for the first, 0.423 for the second.

Compared with CCATCGTA, CCATCGTC is lower in “PBM E-score” value: 0.428 for the first, 0.00759 for the second.

Compared with GCATCGGA, GCATCGTA is higher in “PBM E-score” value: 0.126 for the first, 0.426 for the second.

Going from CCGCCACA to GCCGAGAC, the “PBM E-score” value rises from -0.107 to -0.0241.

Going from GATGTTGC to CGGGACAC, the “PBM E-score” value falls from 0.00895 to -0.0319.

Compared with TACTCACA, CCCCCGAG is lower in “PBM E-score” value: -0.0537 for the first, -0.231 for the second.

Going from CCGAGGCG to ACGAGGCG, the “PBM E-score” value rises from 0.0444 to 0.431.

Compared with ACGAGGCA, CCGAGGCC is lower in “PBM E-score” value: 0.401 for the first, 0.117 for the second.

Going from AGGAGGCG to ACGAGGCT, the “PBM E-score” value rises from -0.229 to 0.382.

First: GCGAGGCA
Second: CCGAGGCA
The “PBM E-score” value of the first is higher: 0.296 for the first, 0.0444 for the second.

Compared with ACGAGGCC, ACCAGGCT is lower in “PBM E-score” value: 0.376 for the first, -0.198 for the second.

First: AAGAGGCT
Second: GCGAGGCC
The “PBM E-score” value of the first is lower: -0.268 for the first, 0.251 for the second.

First: CCGGTCTA
Second: AATAACAA
The “PBM E-score” value of the first is higher: -0.0788 for the first, -0.0956 for the second.

Going from AGATTCCT to AACGCCGC, the “PBM E-score” value rises from -0.227 to -0.00584.
